An excerpt weighted towards active compounds, which were near 8.9% of everything screened.
D1 allo mod: allosterically modulates the human D1 dopamine receptor; B-score at 10 µM; 58,000 compounds, 5.9% hits; P21728; AID 641; HEK293 D1, CRE-luciferase, dopamine EC30 potentiation; actives deviate in either direction;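 active = luminescence count or its row- and column-corrected plate score outside the 99.7% band of the plate's sample wells, on either side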
M1 antagonist: antagonists of rat M1 muscarinic receptor | B-score at 10 µM | CHO-M1 cells, Fluo-4 calcium, ACh EC80 antagonist mode; hits give low values | AID 628 | 64,000 compounds, 3.4% hits;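 active = calcium fluorescence response, raw or row-and-column corrected B-score, differing from the plate sample mean either way at a set confidence level, mostly lower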
Target sequence (P08482 whole entry, looked up): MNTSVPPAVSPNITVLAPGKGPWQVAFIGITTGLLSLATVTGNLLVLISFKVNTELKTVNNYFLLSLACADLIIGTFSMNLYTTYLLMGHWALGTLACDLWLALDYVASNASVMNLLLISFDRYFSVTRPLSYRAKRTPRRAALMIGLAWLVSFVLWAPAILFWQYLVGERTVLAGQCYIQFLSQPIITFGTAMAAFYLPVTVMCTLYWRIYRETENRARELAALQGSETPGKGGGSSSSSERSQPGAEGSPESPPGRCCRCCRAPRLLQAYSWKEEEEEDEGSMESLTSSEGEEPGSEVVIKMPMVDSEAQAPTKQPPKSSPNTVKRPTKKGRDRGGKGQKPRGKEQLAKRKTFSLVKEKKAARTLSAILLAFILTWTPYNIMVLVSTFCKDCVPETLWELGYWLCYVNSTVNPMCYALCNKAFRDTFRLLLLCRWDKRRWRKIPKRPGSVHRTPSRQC
WNV protease inh: blocks West Nile virus NS2B-NS3 protease activity | 65,000 compounds, 0.18% hits | AID 577 | WNV NS2B-NS3 protease, fluorogenic substrate Ex360/Em465; hits give low values | z-score (no concentration beside the values); in the data active = z-score below about -3
M1 agonist: activates the M1 muscarinic receptor; AID 626; B-score at 10 µM; 64,000 compounds, 3% hits; CHO-M1 cells, Fluo-4 calcium fluorescence, agonist mode; hits give high values;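 active = fluorescence rise, raw or as B-score row- and column-corrected plate score, outside the 99.7% band of its plate's samples, either direction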
mHtt clearance: mutant huntingtin protein clearance | HeLa Exon1htt(103Q)mCFP, aggregate imaging; zero = plate's median compound well | inhibition, % at 1.5 µM | 47,000 compounds, 0.42% hits;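 active = inhibition of aggregate fluorescence above about 70%, also judged a hit by eye on the cell image, limit read from the data, passing the limit was not always enough; inconclusive = no rule stated for this call; inactive = not judged a hit on image review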;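 also: cells exposed to compound for three days before fixation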
M1 ag confirm: rat M1 muscarinic agonism, confirmation; shares compounds with M1 agonist; CHO-M1 cells, Fluo-4 calcium fluorescence, agonist mode; actives lie on both sides; fluorescence change (max-min) at 10 µM; 1,700 compounds, 19% hits; AID 1488;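 active = fluorescence change differs from the solvent-only DMSO control mean at a set confidence level in both duplicate runs; inconclusive = differs from solvent-only control mean in just one of two runs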;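 also: an EC20 dose of acetylcholine follows compound addition during the same imaging run; raw fluorescence intensity difference in instrument units with no normalization to controls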
M4 ag counter: counter-screen for M1 agonists: activity at rat M4 receptor; shares compounds with M1 agonist; CHO M4/Gqi5 cells, Fluo-4 calcium fluorescence, agonist mode; actives lie on both sides; fluorescence change (max-min) at 10 µM; 1,700 compounds, 9% hits;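 active = fluorescence change differing from the plate's solvent-only control wells at 99.7% confidence in both duplicates, whether higher or lower; inconclusive = differs from solvent controls in only one of two duplicates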
An asterisk follows results filed as active; ? = inconclusive; / = no result shown.

SMILES | D1 allo mod | M1 antagonist | WNV protease inh | M1 agonist | mHtt clearance | M1 ag confirm | M4 ag counter
COC(=O)c1c(NC(=O)c2ccoc2C)sc2c1CCC2 | 0.024 | 0.233 | 0.64 | 2.24* | 46.2 | 0.418 | -44.4
CCCn1nnnc1SCC(=O)NCc1ccc2c(c1)OCO2 | 0.196 | -0.13 | -0.62 | 3.03* | / | -10.8 | -21.8
Cc1nnc(C)c2c(C)n(-c3ccc(Br)cc3)c(C)c12 | -0.157 | 0.342 | -0.21 | 0.169 | / | / | /
COc1cccc(C(=O)OCn2nnc3ccccc3c2=O)c1 | 0.0157 | -0.135 | 0.58 | 2.21* | 31.5 | -25.5 | -21.4
CCN1C(=O)c2cccc3c(NC(=O)c4ccc5c(c4)OCCO5)ccc1c23 | 0.89 | 0.0359 | 0.09 | 8.95* | / | 2.75 | 134*
Cc1ccc(Cl)cc1N1CCN(C(=O)C2CCN(c3nnc(-n4cccc4)s3)CC2)CC1 | -3.1 | -0.0132 | -1.05 | -0.637 | / | / | /
CCOC(=O)C1CCCN(C(=O)Cc2c(C(=O)O)[nH]c3ccccc23)C1 (stereo not given) | / | 0.809 | -0.58 | 4.63* | -224.6 | 41.1 | -24.3
Cc1[nH]n(C(N)=S)c(=O)c1C(c1ccccc1)C(C#N)C#N (stereo not given) | -0.0699 | 0.285 | 1.67 | 0.669 | 1.7 | / | /
CCN=C1SC(CC(=O)Nc2ccccc2)C(=O)N1CC (stereo not given) | 1.27 | -3.76* | 0.21 | 10.9* | 37.4 | ? | -55.8
COCC(=O)NC(c1ccccc1)c1ccccc1 | 0.545 | -0.336 | 0.24 | 12.8* | 36.3 | -10.8 | -36.7
CCCc1cc(=O)[nH]c(SCC(=O)Nc2ccc(OC(F)F)cc2)n1 | 0.12 | -0.0575 | 0.25 | -0.104 | / | / | /
CCOC(=O)Cc1nnc2c(Nc3ccccc3F)nc3nonc3n12 | -2.53 | -0.637 | -1.32 | 4.33* | 32.4 | ? | -54.4
Cc1ccccc1N(C(=O)Cn1nnc(-c2cccs2)n1)C(C(=O)NCCC(C)C)c1ccco1 (stereo not given) | / | / | / | / | 9.0 | / | /
Cc1ccc(SCc2[nH]nc3c2C2(CCSCC2)C(C#N)=C(N)O3)cc1 | / | 0.873 | -0.03 | -1.61 | 9.3 | / | /
N#CC1(C#N)C2=C(CCCC2)NC(c2ccccc2)C1(C#N)C#N (stereo not given) | -0.827 | -1.01 | -1.26 | -1.28 | -5.5 | / | /
O=C(CCSc1nc(-c2ccc3c(c2)OCO3)cc(C(F)(F)F)n1)NCc1ccco1 | / | -0.634 | 1.07 | 0.506 | / | / | /
Cn1c(=O)cc(SCC(=O)Nc2cccnc2)c2ccccc21 | -0.0927 | -0.212 | 1.08 | 2.69* | / | 1.18 | -13.5
Nn1c(SCc2cn3ccsc3n2)nnc1-c1ccncc1 | 0.115 | 0.0677 | -0.61 | 0.548 | / | / | /
Cc1cccc(N2CCN(C(=O)C3CCN(c4nnc(-n5cccc5)s4)CC3)CC2C)c1 (stereo not given) | / | -1.63 | -0.4 | 16* | / | ? | -48.2
Fc1ccc2nc3n(c2c1F)CCCCCC3 | 0.545 | -1.19 | 0.92 | -2.2 | / | / | /
Cc1ccc(N2C(=O)c3cccc4c(N5CCN(C)CC5)ccc(c34)C2=O)c2cccnc12 | -0.516 | -3.08* | -0.53 | 405* | 11.8 | 956* | 1220*
Cn1nc(CC(=O)Nc2ccc3c(c2)CCC3)c2ccccc2c1=O | -1.27 | -1.99 | -0.73 | 11.1* | / | 32.6 | 19.5
C=CCOc1ccc(C2c3c(oc4ccccc4c3=O)C(=O)N2c2ccccn2)cc1OCC (stereo not given) | 1.36 | -0.179 | 0.38 | 0.179 | / | / | /
O=C(OCc1nc2ccccc2s1)C1CCN(C2=NS(=O)(=O)c3ccccc32)CC1 | -0.508 | -0.113 | -0.04 | 4.57* | -79.1 | ? | -75.2
Cc1nc2nc(-c3cccs3)cn2nc1C | -1.33 | 0.542 | -0.22 | 100* | 40.8 | 1066* | 1014*
SMILES | D1 allo mod | M1 antagonist | WNV protease inh | M1 agonist | mHtt clearance | M1 ag confirm | M4 ag counter
COC(=O)c1sccc1NC(=O)c1csc(C)c1 | 1.1 | 0.0573 | -0.04 | -0.484 | 2.0 | / | /
CN(c1ccccc1)c1nc(-n2ccnc2)nc(-n2ccnc2)n1 | -0.244 | -1.11 | -0.29 | 1.11 | / | / | /
C=CCn1c(=O)/c(=C/c2ccc(Cl)cc2)s/c1=C(/C#N)c1nnc2n1CCCCC2 | -1.46 | -0.293 | -0.33 | 4.33* | / | ? | ?
CCC(=O)Nc1ccc2c(c1)ncn2-c1ccccc1 | / | / | / | / | -14.0 | / | /
O=c1cc(CSc2nnc(-c3cccs3)n2Cc2ccccc2)nc2sc3ccccc3n12 | -1.5 | -0.358 | -1.55 | 4.18* | 24.2 | 4.38 | -13.8
COc1cccc(C2=CC(c3ccccc3)n3nnnc3N2)c1 (stereo not given) | / | 0.00496 | 0.5 | -0.524 | 24.8 | / | /
CC1CCc2cccc3c2N1c1cc(C#N)c(C#N)cc1O3 (stereo not given) | 2.84 | 0.0294 | -1.4 | 11.4* | / | ? | -16.1
O=C(CN1C(=O)c2ccccc2C1=O)Nc1ccccc1C(=O)N1CCCC1 | 0.919 | 0.0343 | 0.05 | 0.911 | -29.8 | / | /
Cc1nn(-c2ccccc2)c(C)c1C(=O)OCC(=O)c1c(N)n(CC(C)C)c(=O)n(C)c1=O | -1.21 | -1.19 | 0.03 | 4.06* | / | -6.63 | -53
Cc1ccc(S(=O)(=O)N2CCN(C(=O)CN3CCOCC3)C2c2ccccc2)cc1 (stereo not given) | 0.432 | 0.684 | -0.88 | 6.19* | / | -12.1 | -28.8
Cc1c(NC(=O)c2ccc(COc3ccc4ccccc4c3)o2)c(=O)n(-c2ccccc2)n1C | -0.497 | 0.0263 | -1.02 | -2.82* | / | -14.1 | -52.3
CCCN(CCC)c1nc(NC2CCN(C(=O)OCC)CC2)nc(OC)n1 | -0.39 | -0.199 | -0.5 | -0.328 | 16.9 | / | /
CN(C)CCCN1C(=O)C(=O)/C(=C(/O)c2ccc3c(c2)OCCO3)C1c1ccccn1 (stereo not given) | -0.0513 | 0.159 | 0.69 | 0.394 | / | / | /
COc1ccc(OC)c(NC(=O)Cn2cc(C#N)c3cc(Br)ccc32)c1 | -0.236 | 0.0958 | -0.69 | 0.0196 | / | / | /
COc1cccc(C2C(C(N)=O)=C(C)Nc3nc(-c4ccccc4Cl)nn32)c1 (stereo not given) | -2.02 | 0.497 | -0.85 | 0.619 | / | / | /
CCOC(=O)c1[nH]c2ccccc2c1NC(C)=O | 0.389 | -0.0415 | 0.02 | 0.014 | / | / | /
COc1cc2c(C#N)c(N3CCN(c4ccccc4OC)CC3)nc(N)c2c(N)n1 | -0.287 | -0.105 | -0.36 | 3.44* | / | -26.7* | -44.6
COc1ccc(-c2nnc3ccc(SCC(=O)N4CCCCC4)nn23)cc1OC | 0.248 | 0.0492 | 0.17 | -3.48* | / | -6.73 | -30.1
COc1ccc(OC)c(S(=O)(=O)N2CCC(C(=O)Nc3ccc(C)c(C)c3)CC2)c1 | -2.42 | -0.966 | 1.1 | 14.9* | -5.8 | -7.97 | ?
COc1ccc(C(=O)NCCn2cc(SCC(=O)Nc3cc(C)on3)c3ccccc32)cc1OC | 0.228 | -0.158 | 1.01 | 3.53* | -13.3 | -26.6* | -52.8
O=C(Nc1ccc(CN2CCOCC2)cc1)c1ccccc1F | / | / | / | / | -53.0 | / | /
Cc1ccc(C)c2[nH]c(=O)c(CN(Cc3ccco3)C(=O)Nc3ccccc3)cc12 | / | -0.37 | 0.53 | 5.24* | / | -13.1 | -46.8

Screening results deposited in PubChem BioAssay by several laboratories.
